According to PubChem BioAssay (NCATS):
Results filed as inconclusive are left out. Active and inactive are the calls of the source. Calls follow the shape of the full dose curve.

Tests used:
[1] = Primary qHTS for inhibitors of SARS-S pseudo-typed particle cell entry (AID 1479145); also: nearly all actives have a fitted effect of over 45% in size; as to activity change, negative = inhibition: series mostly up to about 57 µM
[2] = Primary qHTS for Huh7 cytotoxicity: counterscreen for inhibitors of MERS-S pseudotyped particle cell entry (AID 1479147)
[3] = Primary qHTS for inhibitors of MERS-S pseudo-typed particle cell entry (AID 1479149); also: nearly all actives have a fitted effect of over 60% in size; as to activity change, negative = inhibition: series mostly up to about 57 µM
[4] = Primary qHTS for Vero E6 cytotoxicity: counterscreen for inhibitors of SARS-S pseudo-typed particle cell entry (AID 1479150)
% is scaled to controls: 0 for no effect and ±100 for the full control effect.

CCN(CC)CCNC(=O)c1cc(S(C)(=O)=O)ccc1OC
inactive: Potency [1] | Potency [2] | Potency [3] | Potency [4]

NC(=O)NC1NC(=O)NC1=O (centres undefined)
inactive: Potency [1] | Potency [2] | Potency [3] | Potency [4]

CC(CN(C)C)C(C)(O)Cc1ccc(Cl)cc1 (centres undefined)
inactive: Potency [1] | Potency [2] | Potency [3] | Potency [4]

COc1c2occc2cc2ccc(=O)oc12
inactive: Potency [1] | Potency [2] | Potency [3] | Potency [4]

CC(=O)N(c1onc(C)c1C)S(=O)(=O)c1ccc(N)cc1
inactive: Potency [1] | Potency [2] | Potency [3] | Potency [4]

Cc1ccccc1C(=O)N1CC/C(=N\OS(=O)(=O)O)c2ccc(Cl)cc21
inactive: Potency [1] | Potency [2] | Potency [3] | Potency [4]

COc1ccc(C2CNC(=O)C2)cc1OC1CCCC1 (centres undefined)
inactive: Potency [1] | Potency [2] | Potency [3] | Potency [4]

CCCC(=O)O[C@]1(C(=O)COC(=O)CC)CC[C@H]2[C@@H]3CCC4=CC(=O)CC[C@]4(C)[C@H]3[C@@H](O)C[C@@]21C
inactive: Potency [1] | Potency [2] | Potency [3] | Potency [4]

NCCNCCNCCNCCN
inactive: outcome [1] inactive [at 11.4 µM] | outcome [2] inactive [at 11.4 µM] | outcome [3] inactive [at 11.4 µM] | activity change, negative = cytotoxicity [4] 1.23% [at 11.4 µM]

CN1C[C@H](C(=O)N[C@]2(C)O[C@@]3(O)[C@@H]4CCCN4C(=O)[C@H](Cc4ccccc4)N3C2=O)C=C2c3cccc4[nH]cc(c34)C[C@H]21
inactive: Potency [1] | Potency [2] | Potency [3] | Potency [4]

CN(C)C(=O)COC(=O)Cc1ccc(OC(=O)c2ccc(N=C(N)N)cc2)cc1
inactive: Potency [1] | Potency [2] | Potency [3] | Potency [4]

CCOC(=O)NNc1ccc(N(CC)CC(C)O)nn1 (centres undefined)
inactive: Potency [1] | Potency [2] | Potency [3] | Potency [4]

CC(C)COC(=O)c1ccc(N)cc1
inactive: Potency [1] | Potency [2] | Potency [3] | Potency [4]

Cc1noc(NS(=O)(=O)c2ccc(N)cc2)c1C
inactive: Potency [1] | Potency [2] | Potency [3] | Potency [4]

Nc1nc2ccc(OC(F)(F)F)cc2s1
inactive: Potency [1] | Potency [2] | Potency [3] | Potency [4]

CC(C)=CCC/C(C)=C/CO
inactive: Potency [1] | Potency [2] | Potency [3] | Potency [4]

C[C@H]1C[C@@H]2[C@H]([C@@H](O)C[C@@]3(C)[C@H]2CC[C@]3(O)C(=O)CO)[C@@]2(C)C=CC(=O)C=C12
inactive: Potency [1] | Potency [2] | Potency [3] | Potency [4]

O=C(O)Cc1cccc(-c2cc(CCCCCCc3ccc(O[C@H]4O[C@H](CO)[C@@H](O)[C@H](O)[C@@H]4O)c(-c4cccc(CC(=O)O)c4)c3)ccc2O[C@H]2O[C@H](CO)[C@@H](O)[C@H](O)[C@@H]2O)c1
inactive: activity change, negative = inhibition [1] -22.9% [at 0.573 µM] | outcome [2] inactive [at 0.573 µM] | outcome [3] inactive [at 0.573 µM] | outcome [4] inactive [at 0.573 µM]

Cc1ccccc1N1CCN(CCc2nnc3n2CCCC3)CC1
inactive: Potency [1] | Potency [2] | Potency [3] | Potency [4]

CC(CSC(=O)c1ccccc1)C(=O)N1C[C@@H](Sc2ccccc2)C[C@H]1C(=O)O (some centres undefined)
inactive: Potency [1] | Potency [2] | Potency [3] | Potency [4]

CN/C(=C\[N+](=O)[O-])NCCSCc1csc(CN(C)C)n1
inactive: Potency [1] | Potency [2] | Potency [3] | Potency [4]

O=C(O)[C@H](O)c1ccccc1
inactive: Potency [1] | Potency [2] | Potency [3] | Potency [4]

CC[N+](C)(CC)CCOC(=O)C1c2ccccc2Oc2ccccc21
inactive: Potency [1] | Potency [2] | Potency [3] | Potency [4]

C[N+](C)(CCOc1ccccc1)Cc1cccs1
inactive: Potency [1] | Potency [2] | Potency [3] | Potency [4]

C=CC(N)CCC(=O)O (centres undefined)
inactive: Potency [1] | Potency [2] | Potency [3] | Potency [4]

CCC[C@@H]1C[C@@H](C(=O)N[C@@H]([C@H]2O[C@H](SC)[C@H](O)[C@@H](O)[C@H]2O)[C@@H](C)O)N(C)C1
inactive: Potency [1] | Potency [2] | Potency [3] | Potency [4]

CC(C)OC(=O)OCOP(=O)(CO[C@H](C)Cn1cnc2c(N)ncnc21)OCOC(=O)OC(C)C
inactive: Potency [1] | Potency [2] | Potency [3] | Potency [4]

Cc1c(I)c(=O)n(-c2ccccc2)n1C
inactive: Potency [1] | Potency [2] | Potency [3] | Potency [4]

CN1C(CSCC(F)(F)F)Nc2cc(Cl)c(S(N)(=O)=O)cc2S1(=O)=O (centres undefined)
inactive: Potency [1] | Potency [2] | Potency [3] | Potency [4]

O=C(O)Cc1cccc2ccccc12
inactive: Potency [1] | Potency [2] | Potency [3] | Potency [4]

CC(=O)CC(c1ccc([N+](=O)[O-])cc1)c1c(O)c2ccccc2oc1=O (centres undefined)
inactive: Potency [1] | Potency [2] | Potency [3] | Potency [4]
